IL-1B inflam inh: inflammasome signaling inhibition, IL-1 beta readout | THP-1 LPS/ATP IL-1B secretion, AlphaLISA, 16 h; stronger effect = lower value | 360,000 tested, 4.7% active | activity change, % at 57.5 µM; in the data active = activity change below about -50%; inconclusive = mostly about -30% to -49%
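Secreted IL-1B measured by AlphaLISA bead assay after 16 h compound exposure of THP-1 cells; compounds (final up to 57.5 uM) added 1 h before LPS (250 ng/mL) and ATP (1.25 mM) stimulation; lower signal means less secretion.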
TDP1 block: TDP1 (human) enzyme inhibition; recombinant TDP1, AlphaScreen DNA substrate cleavage; 350,000 tested, 0.28% active; AID 485290; Potency, µM (highest dose often 130 µM), inactives show top-dose activity change, negative = inhibition, hits mostly inhibitors; also: potency is read from the fitted curve at half-maximal effect; nearly all actives have a fitted effect of over 40% in size
Target sequence (Q9NUW8 whole entry, looked up): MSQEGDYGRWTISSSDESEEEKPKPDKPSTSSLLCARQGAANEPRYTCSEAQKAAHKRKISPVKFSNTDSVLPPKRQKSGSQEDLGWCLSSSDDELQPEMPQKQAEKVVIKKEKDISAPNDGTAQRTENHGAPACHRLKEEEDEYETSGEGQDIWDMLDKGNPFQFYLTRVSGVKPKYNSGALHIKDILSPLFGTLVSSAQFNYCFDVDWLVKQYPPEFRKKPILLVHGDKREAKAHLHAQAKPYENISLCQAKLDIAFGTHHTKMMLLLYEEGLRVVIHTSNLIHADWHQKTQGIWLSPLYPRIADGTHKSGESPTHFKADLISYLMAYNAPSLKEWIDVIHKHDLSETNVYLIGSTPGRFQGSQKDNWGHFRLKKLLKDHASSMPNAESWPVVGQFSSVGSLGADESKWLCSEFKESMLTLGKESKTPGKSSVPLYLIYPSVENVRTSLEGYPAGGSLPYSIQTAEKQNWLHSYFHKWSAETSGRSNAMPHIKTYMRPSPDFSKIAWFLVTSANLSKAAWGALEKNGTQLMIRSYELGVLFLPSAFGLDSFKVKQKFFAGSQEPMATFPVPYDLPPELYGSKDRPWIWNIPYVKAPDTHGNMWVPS
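Recombinant human Tdp1 (E. coli-expressed, 1 nM final) preincubated with compounds 15 min at room temperature, then 5'-biotin/3'-phosphotyrosine-FITC DNA substrate (15 nM final) added for 5 min. AlphaScreen beads (10 ug/ml final) added 10 min; cleavage lowers signal.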
DT40 TDP1 no CPT: qHTS for Inhibitors of human tyrosyl-DNA phosphodiesterase 1 (TDP1): qHTS in cells in absence of CPT; DT40 Tdp1-/- hTDP1 cells, no CPT, ATP luminescence, 48 h; Potency, µM (top dose mostly 46.2 µM), without a hit: at the top dose activity change, negative = growth inhibition, usual class: inhibitors; 420,000 tested, 15% active; AID 686978, 2013; also: potency is read from the fitted curve at half-maximal effect; nearly all actives have a fitted effect of over 55% in size
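Readout: luminescence from CellTiter-Glo after 30 min in the dark at RT. Cells: DT40 Tdp1-/- with stable hTDP1, 400/well. Exposure: compounds alone, ≥48 hr, 37 °C.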
CtBP-E1A inh: inhibitors of CtBP/E1A interaction | AlphaScreen GST-E1A/His-CtBP binding, 1536-well; stronger effect = lower value | activity change, % (concentration not given with the values) | 340,000 tested, 0.49% active | AID 651724; in the data active = activity change below about -65%; inconclusive = mostly about -30% to -63%
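GST-E1A and His-tagged CtBP (125 nM each as 5X stock) were preincubated with pin-transferred compound for 2 h at 37 °C in the dark, then glutathione donor and nickel acceptor beads were added for 1 h before AlphaScreen reading.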
Six1-Eya2 blk: Six1/Eya2 interaction inhibition; Q15475+O00167; AlphaScreen GST-Six1/His-Eya2 binding, biochemical; stronger effect = lower value; activity change, % (concentration not given with the values); 360,000 tested, 0.56% active; in the data active = activity change below about -65%; inconclusive = mostly about -30% to -63%
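AlphaScreen luminescence read after one hour at 37 °C in darkness. Pin-transferred compounds met GST-Six1 and His-Eya2 protein (5X stock 250 nM/500 nM) plus glutathione donor and Ni-chelate acceptor beads (5X, 50 ug/mL).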
TDP1 cell CPT: DT40-hTDP1 cell growth loss with CPT; chicken DT40 Tdp1-/-;hTDP1 cells + 20 nM CPT, ATP luminescence, 48 h; Potency, µM (highest dose often 46.2 µM), for inactives: at the highest dose activity change, negative = growth inhibition, usual class: inhibitors; 420,000 tested, 12% active; also: potency is read from the fitted curve at half-maximal effect; nearly all actives have a fitted effect of over 55% in size
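Cell growth measured by CellTiter-Glo luminescence after a minimum 48 h, 37 C compound exposure with 20 nM CPT in Tdp1-knockout DT40 cells stably expressing hTDP1, seeded 400/well; qHTS titration format.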
Active calls of the source: *; i = inactive; ? = inconclusive; · = no result shown; [ ] = dose if it differs, or a comment. In the library only some 18% were active in any assay of this set; here they are far more common. Unless noted, calls follow the shape of the dose curve; as a rule, active = well fitted curve in the direction sought with a large enough effect; inconclusive = small, poorly fitted or top-dose-only effect, or another doubt; inactive = no such curve, though single readings can be large; an effect the other way counts as inactive or inconclusive. % is scaled to controls: 0 for no effect and ±100 for the full control effect.

SMILES	IL-1B inflam inh	TDP1 block	DT40 TDP1 no CPT	CtBP-E1A inh	Six1-Eya2 blk	TDP1 cell CPT
Cc1ccc2c(c1)N(Cc1ccccc1)C(=O)C(C)O2 (configuration not stated)	61.4	·	-26.5%	1.1	8.9	-23.3%
Cc1ccc(-n2nc3ccc(NC(=O)c4cc5ccccc5o4)cc3n2)cc1	·	1.0%[2.28 µM]	?	·	·	-22.9%
CCOC(=O)NNC(=S)Nc1c(C)n(C)n(-c2ccccc2)c1=O	29.8	-2.4%	1.4%	-1.0	12.1	1.4%
Cc1cc(NC(=O)c2cc(-c3cccc(Cl)c3)on2)n(-c2ccccc2)n1	·	1.8%	?	·	·	?
CCn1c(Cc2ccccc2)nnc1SCC(=O)NC(C)(C)C	-2.8	-5.7%	-9.7%	8.2	0.0	-24.4%
CN(C)C(=O)N1CCN(S(=O)(=O)c2ccc3ccccc3c2)CC1	-11.0	·	?	-15.4	-1.4	10.0%
O=c1c2ccccc2n2c(-c3ccc(Cl)cc3)nnc2n1CCc1ccccc1	·	5.7%	18.4µM*	·	·	?
O=C(NCc1cccc(C(F)(F)F)c1)C1C(=O)Nc2ccccc2C(=O)N1Cc1ccccc1 (configuration not stated)	-3.4	·	?	-15.8	25.5	?
CCCCCCn1c(CN2CCN(C(=O)OCC)CC2)nc2c1c(=O)n(C)c(=O)n2C	15.6	·	?	15.2	3.4	20.6µM*
CCOC(=O)c1cc2[nH]c3ccccc3c2[n+](-c2ccc([N+](=O)[O-])cc2)c1N	-58.5*	2.7%	8.2µM*	-4.4	-11.8	11.6µM*
Cc1cccc(-n2c(N)c(-c3nc4ccccc4n3C)c3nc4ccccc4nc32)c1	18.6	5.5%	?	9.3	10.4	?
Cc1ccc(NC(=O)CCc2nnc3ccc(N4CCC5(CC4)OCCO5)nn23)nc1	-6.5	4.3%	-3.0%	·	-9.5	-13.4%
Cc1cc(C)c2sc(N(CCCN(C)C)C(=O)c3ccc(S(=O)(=O)N(C)Cc4ccccc4)cc3)nc2c1	-110.2*	8.8%	?	-7.2	?	?
CCOC(=O)[C@]12CCC=C1N(CCC1=CCCCC1)C(=O)[C@H](CC(=O)N1CCSCC1)C2	28.2	·	?	4.9	-2.4	18.4µM*
CN(Cc1ccco1)c1ncnc2ccc(-c3ccccc3C(F)(F)F)cc12	·	·	23.1µM*	·	·	?
Cc1ccc(C(=O)c2cn(Cc3ccccc3F)c3cc4c(cc3c2=O)OCO4)cc1	·	0.0%	20.6µM*	·	·	?
Cc1ccc(NC(=S)NC2CCSc3ccccc32)cc1C (configuration not stated)	-81.4*	6.2%	?	-24.9	-23.8	16.4µM*
O=C(Nc1ccc(Nc2ccccc2)cc1)c1ccccc1F	-97.3*	·	?	-26.6	-22.6	?
CCCNC(=O)c1onc(CS(=O)(=O)c2cccc(OC)c2)c1C(=O)NCCC	19.4	-0.1%	-26.0%	·	-1.5	?
COCCn1c(=O)c(-c2ccccc2)nc2cnc(N3CCNCC3)nc21	·	·	-27.6%	·	·	11.3%
CCn1c(SC/C=C/c2ccccc2)nnc1-c1cccs1	-14.0	0.0%	?	1.3	-0.7	?
CCOC(=O)N1CCc2c(sc(NCc3cccc(F)c3)c2C(=O)Nc2ccc(OC)cc2)C1	·	8.5%	16.4µM*	·	·	?
CCCc1c(-c2cccc(Cl)c2)ncn1Cc1ccccc1OC	?	·	9.2µM*	-0.7	-12.0	5.8µM*
CCO[C@@H]1OC(C(=O)Nc2ccccc2)=C[C@H](C)[C@H]1CCCO	20.0	·	-3.7%	0.6	-1.1	-17.2%
CCC(=O)c1ccc(N2CCCCCC2)c(F)c1	-0.8	-7.8%	?	27.4	26.7	-26.0%
SMILES	IL-1B inflam inh	TDP1 block	DT40 TDP1 no CPT	CtBP-E1A inh	Six1-Eya2 blk	TDP1 cell CPT
COc1ccccc1NC(=O)c1cc2c(cc1Cl)N1CCCCCC1=NS2(=O)=O	8.0	-4.7%	-23.3%	-1.7	-1.2	0.6%
O=C(C[C@H]1C/C=C\C[C@H](Cc2ccc(F)cc2)C(=O)O[C@@H](c2ccccc2)CNC1=O)N[C@@H](CO)Cc1ccccc1	-3.2	0.0%	11.6µM*	-3.7	1.4	20.6µM*
COc1ccc(C(=O)NCC(c2cccnc2)N2CCN(c3ccccc3OC)CC2)cc1 (configuration not stated)	·	3.9%	11.6µM*	·	·	18.4µM*
O=C(Nc1ccc(Cl)cc1)c1ccc2sc([C@@H]3O[C@H](CO)[C@@H](O)[C@H]3O)nc2c1	44.9	·	?	-0.6	-1.5	?
COC(=O)C1CCCCN1C(=O)c1cccc(OC2CCN(C(=O)C3CC3)CC2)c1 (configuration not stated)	0.0	2.4%[56.1 µM]	-2.3%	11.5	1.1	1.9%
CCOC(=O)c1c(NC(=O)CN2CCN(C(=O)c3ccco3)CC2)sc(C(N)=O)c1C	-11.1	4.9%	18.4µM*	·	?	-28.2%
NCCc1cnc(-c2cccc(C(F)(F)F)c2)[nH]1	·	10.2%	·	·	·	·
Cc1cc(O)cc2c1C1CCC3(C)C(=O)CCC3C1C=C2 (configuration not stated)	?	·	?	0.6	-10.4	?
CCCNC(=O)C1(C)CCCN(CCC(=O)c2ccccc2)C1 (configuration not stated)	?	·	7.31µM*	3.4	18.9	5.8µM*
Cc1ccoc1C(=O)N1CCCC(CCC(=O)N2CCN(c3ccccn3)CC2)C1 (configuration not stated)	-23.3	6.2%	23.1µM*	·	14.6	?
O=C(COc1ccc(Cl)cc1)NCc1nnc(SCC(=O)Nc2ccc(F)cc2F)o1	-7.7	5.3%	6.2%	7.2	0.5	13µM*
Cc1ccc(NC(=O)CSc2nccn2Cc2ccco2)cc1	-26.6	6.1%	-16.3%	-5.5	-6.6	-7.1%
COc1ccc(C(=O)N(c2ccc(OC)cc2)S(=O)(=O)c2ccc3c(c2)n(C)c(=O)n3C)cc1	·	6.3%	?	·	·	?
COC(=O)C1=C(C)N(c2ccc(C)c(C)c2)/C(=C/c2cccs2)C1=O	2.1	2.0%	15.8µM*	7.5	4.3	15.8µM*
CCSc1nnc2ccc(-c3ccc(OC)c(OC)c3)nn12	-67.9*	0.4%	23.1µM*	?	?	?
O=[N+]([O-])c1ccc(N/N=C\c2cccnc2)nc1	23.2	1.2%	-15.3%	·	0.1	-0.3%

Assay outcomes from PubChem.
